Among the data in PubChem BioAssay (NCATS) are Potency and outcome values, retold here.

A short description of test [1]: SDT Cancer Cell Toxicity qHTS against the NCATS CANVASS Library (AID 1347365). Further: nearly all actives have a fitted effect of over 60% in size. Further: potency means the concentration at half of the fitted maximal effect. The settings on record: SDT dog glioma viability, ATP luminescence, 72 h; series mostly up to 46.1 µM. A digest of the protocol: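 Cytotoxicity is measured from cellular ATP: compounds in an 11-point concentration series are pinned onto SDT cells, incubated 72 hr at 37C, then CellTiterGlo is added and luminescence read.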
(In general: In qHTS, concentration-response curves come from the screen itself.)

A short description of test [2]: G06 Cancer Cell Toxicity qHTS against the NCATS CANVASS Library (AID 1347368). Further: nearly all actives have a fitted effect of over 60% in size. Further: potency means the concentration at half of the fitted maximal effect. Particulars: G06 dog glioma cells, viability ATP luminescence, 72 h; series mostly up to 46.1 µM. The method in brief: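 Cells were plated at 500 per well, then compounds were added over an 11-point range. After 72 hr at 37C, CellTiterGlo was added and luminescence measured as ATP content.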

A short description of test [3]: MCF7 Cancer Cell Toxicity qHTS against the NCATS CANVASS Library (AID 1347369). Further: potency means the concentration at half of the fitted maximal effect. The settings on record: MCF7 viability, ATP luminescence (CellTiter-Glo), 72 h. The method in brief:
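This 72 hr qHTS scored MCF7 viability by CellTiterGlo luminescence, with 500 cells/well; bortezomib titration ran as control.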

Test [4] in a line: J3T Cancer Cell Toxicity qHTS against the NCATS CANVASS Library (AID 1347371). The settings on record: J3T dog glioma viability, ATP luminescence, 72 h; series mostly up to 46.1 µM. A digest of the protocol:
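Luminescence from CellTiterGlo, reporting cellular ATP, serves as the viability measure after 72 hr compound treatment of J3T canine glioma cells seeded at 500 cells/well.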

The target of test [5] is Nuclear receptor subfamily 1 group I member 3 (Homo sapiens) (UniProt Q14994). As to the kind of experiment: qHTS for Constitutive Androstane Receptor (CAR) Antagonist screened against the NCATS CANVASS Library (AID 1347372).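 Further: cells stimulated with 50 nM CITCO agonist so inhibition reflects antagonism.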 The settings on record: HepG2-hCAR-CYP2B6 luciferase, CITCO-stimulated antagonist mode; series mostly up to 46.1 µM. A digest of the protocol:
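Cells were seeded and left 4hr to attach, then received compound at 11 concentrations and 50 nM CITCO. Following 24hr incubation, fluorescence viability and luciferase luminescence were read sequentially.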

Test [6] is described as follows: qHTS for Hypoxia signaling pathway (HIF-1) agonists against the NCATS CANVASS Library (AID 1347375). The settings on record: HRE-bla ME-180 cells, HIF-1 beta-lactamase reporter, 17 h; series mostly up to 38.3 µM. A digest of the protocol:
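Cells plated and rested 5 h, compounds pinned in DMSO across 11 concentrations, incubated 17 h at 37C, loaded with CCF4-AM for 2 h, fluorescence read at 460 and 530 nm, then CellTiter-Glo luminescence measured for viability and normalization.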

Test [7] is described as follows: 10-beta competent E. coli microbial cell viability qHTS against the NCATS CANVASS Library (AID 1347376). The settings on record: E. coli 10-beta viability, BacTiter-Glo ATP luminescence, overnight; series mostly up to 46.1 µM. The method in brief:
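Bacterial suspension diluted to 0.2 OD was dosed with compounds, 11-point series, then held overnight at 37C. BacTiter-Glo reagent was added, and after 20 min at room temperature ATP-dependent luminescence was measured.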

A short description of test [8]: DH5-alpha competent E. coli microbial cell viability qHTS against the NCATS CANVASS Library (AID 1347377). The settings on record: BacTiter-Glo ATP luminescence, overnight; series mostly up to 46.1 µM. A digest of the protocol:
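Bacteria were dispensed at 0.2 OD, then compounds were pin-transferred. Plates were incubated overnight at 37C, after which BacTiter-Glo was added and luminescence measured 20 min later.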

Test [9] can be described thus: qHTS for H2AX Agonists against the NCATS CANVASS Library (AID 1347378).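 Further: phospho-H2AX S139 level in CHO-K1 lysates by TR-FRET emission ratio.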 Further: potency means the concentration at half of the fitted maximal effect. The settings on record: CHO-K1 H2AX phosphorylation, HTRF TR-FRET, 3 h; series mostly up to 76.9 µM. The method in brief:
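Signal is the 665/620 nm emission ratio from europium cryptate and d2 antibody pair, rising with S139-phosphorylated H2AX. CHO-K1 cells saw test agents for 3 hr at 37C; detection ran 24 hr at room temperature.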

Test [10] is described as follows: qHTS for Inflammasome Signaling Inhibitors: IL-1-beta AlphaLISA screen against the NCATS CANVASS Library (AID 1347379).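 Further: human THP-1 cells primed with LPS then triggered with ATP.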 The settings on record: THP-1 LPS/ATP, IL-1B AlphaLISA secretion, 16 h; series mostly up to 57.5 µM. The method in brief:
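Secreted IL-1B from human THP-1 cells quantified by AlphaLISA 16 hr after compound addition (final up to 57.5 uM). A 1 hr compound pretreatment preceded inflammasome activation with 250 ng/mL LPS plus 1.25 mM ATP (final).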

The nature of test [11]: qHTS for Antimalaria activity screened against the NCATS CANVASS Library (AID 1347380). Further: potency means the concentration at half of the fitted maximal effect; nearly all actives have a fitted effect of over 40% in size. The settings on record: P. falciparum Dd2 growth, SYBR Green fluorescence, 72 h. A digest of the protocol: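 Compounds are titrated over 11 concentrations onto Dd2 parasite cultures (0.3% parasitemia, 2.5% hematocrit). Growth over 72 h at 37C in low oxygen is measured as SYBR Green DNA fluorescence after lysis.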

A short description of test [12]: Inflammasome Signaling qHTS Counterscreen: IL-1-beta AlphaLISA counterscreen against the NCATS CANVASS Library (AID 1347381).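 Further: cell-free check with purified IL-1β in medium and no THP-1 cells.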 Particulars: Purified IL-1beta AlphaLISA signal interference counterscreen; series mostly up to 57.5 µM. The method in brief: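 Purified IL-1-beta (4 pg/well) + compound, 11-pt conc. series; acceptor beads 6 ug/mL + biotin-Ab 0.6 nM final, 1 h RT; SA-donor 24 ug/ml final, 30 min dark RT; read ex 680/em 615.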

Test [13] is described as follows: Cytotoxicity qHTS for assessment of Hepg2 cells membrane integrity screened against the NCATS CANVASS Library (AID 1347387). Particulars: HepG2 LDH release (CytoTox-ONE) fluorescence, 5 h; series mostly up to 46.1 µM. A digest of the protocol: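 Cells were seeded at 2000 per well and left overnight to attach. Compounds were pin-transferred to give 0.59 nM - 46 uM in an 11-point series and incubated 5 hr at 37C. CytoTox-ONE reagent was added and, after 10 min at room temperature, fluorescence (ex 560, em 590 nm) was read.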

Test [14] concerns the target Luciferin 4-monooxygenase (Photinus pyralis) (UniProt P08659). As to the kind of experiment: Firefly luciferase counterscreen qHTS: Assay Interference Panel against the NCATS CANVASS Library (AID 1347363). The settings on record: purified firefly luciferase, luminescence inhibition, 5 min; series mostly up to 57.5 µM. A digest of the protocol:
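Purified P. pyralis luciferase was added to compounds (11-point series) preincubated 15 min at room temperature with substrate containing 0.013 mM D-luciferin and 0.013 mM ATP; luminescence was read after 5 min.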

The nature of test [15]: KB-8-5-11 Cancer Cell Toxicity qHTS against the NCATS CANVASS Library (AID 1347364). Further: nearly all actives have a fitted effect of over 75% in size. The settings on record: KB-8-5-11 MDR cells viability, CellTiter-Glo, 72 h; series mostly up to 46.1 µM. The method in brief:
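Terse: KB-8-5-11, 500 cells/well, 72 hr, 37C/5% CO2, 11-pt titration, CellTiter-Glo readout; confirmatory runs ± 1uM tariquidar in medium.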

Test [16] can be described thus: KB-3-1 Cancer Cell Toxicity qHTS against the NCATS CANVASS Library (AID 1347366). Further: nearly all actives have a fitted effect of over 75% in size. The settings on record: KB-3-1 viability, CellTiter-Glo luminescence, 72 h; at 46.1 µM (top of the series). The method in brief:
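Cytotoxicity toward KB-3-1 cells (500/well, DMEM + 10% FBS) was scored by CellTiter-Glo luminescence following 72 hr exposure at 37C, with bortezomib titrated as control.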

A short description of test [17]: qHTS for ATAD5 Agonist screened against the NCATS CANVASS Library (AID 1347367).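 Further: luciferase reporter driven by ATAD5 which rises upon DNA damage.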 The settings on record: HEK293T ATAD5-luciferase reporter, luminescence, 16 h; series mostly up to 46.1 µM. The method in brief:
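Genotoxicity was scored as increased ATAD5-luciferase luminescence in HEK293T after 16hr of exposure, with cell viability measured by fluorescence beforehand in the same well.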

Test [18] can be described thus: qHTS for ATAD5 Antagonist screened against the NCATS CANVASS Library (AID 1347370).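 Further: HEK293T cells carrying an ATAD5 luciferase reporter co-treated with 10 µM 5-fluorouridine; nearly all actives have a fitted effect of over 65% in size.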 Particulars: HEK293T-ATAD5-luc, 5-FUrd stimulated, luminescence, 16 h; series mostly up to 46.1 µM. The method in brief: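 Compounds (11-point) co-dosed with 10 µM 5-FUrd for 16 h at 37 °C onto HEK293T-ATAD5 luciferase reporter cells. Viability measured by CellTiter-Fluor fluorescence, then ATAD5 reporter signal by luminescence.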

Test [19] addresses Nuclear receptor subfamily 1 group I member 3 (Homo sapiens) (UniProt Q14994). As to the kind of experiment: qHTS for Constitutive Androstane Receptor (CAR) Agonist screened against the NCATS CANVASS Library (AID 1347373).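 Further: every well also contained 1.5 µM PK11195 alongside the test compound.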 Particulars: HepG2-hCAR-CYP2B6 luciferase reporter, ONE-Glo luminescence; series mostly up to 46.1 µM. A digest of the protocol: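 Cells were plated and allowed to attach for 4hr, then dosed with compound in an 11-point series alongside 1.5uM PK11195. After 24hr at 37C, viability was measured fluorometrically and CAR-driven CYP2B6 reporter luminescence was recorded.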

Test [20] is described as follows: qHTS for Hypoxia signaling pathway (HIF-1) antagonists against the NCATS CANVASS Library (AID 1347374).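 Further: HRE-bla ME-180 cells stimulated with cobalt chloride to stabilize HIF-1alpha; nearly all actives have a fitted effect of over 60% in size.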 Particulars: HRE-bla ME-180 cells, HIF-1 beta-lactamase reporter, CoCl2; series mostly up to 38.3 µM. A digest of the protocol:
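Antagonism scored as loss of CoCl2-driven (60 uM stock added) HRE beta-lactamase signal, read by CCF4 FRET at 460/530 nm. Compounds were tested in an 11-point series on ME-180 reporter cells for 17 hrs at 37C, with parallel CellTiter-Glo cytotoxicity.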

Inconclusive results are not listed. Active and inactive are the calls of the source. The call rests on the fitted dose curve; in most records, active means well fitted curve in the direction sought with a large enough effect; inconclusive means small, poorly fitted or top-dose-only effect, or another doubt; inactive means no such curve, though single readings can be large; an effect the other way counts as inactive or inconclusive.

Sequence of Nuclear receptor subfamily 1 group I member 3 (Homo sapiens) (Q14994 whole entry, looked up): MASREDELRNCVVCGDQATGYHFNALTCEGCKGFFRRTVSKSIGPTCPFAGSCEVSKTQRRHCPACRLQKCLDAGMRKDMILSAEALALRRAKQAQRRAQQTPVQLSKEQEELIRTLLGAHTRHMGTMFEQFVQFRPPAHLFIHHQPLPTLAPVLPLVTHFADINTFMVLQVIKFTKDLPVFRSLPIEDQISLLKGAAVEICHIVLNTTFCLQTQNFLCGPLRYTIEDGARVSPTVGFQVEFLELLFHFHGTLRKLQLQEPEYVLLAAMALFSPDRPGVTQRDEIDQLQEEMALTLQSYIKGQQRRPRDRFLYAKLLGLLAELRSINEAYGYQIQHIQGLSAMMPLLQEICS
Sequence of Luciferin 4-monooxygenase (Photinus pyralis) (P08659 whole entry, looked up): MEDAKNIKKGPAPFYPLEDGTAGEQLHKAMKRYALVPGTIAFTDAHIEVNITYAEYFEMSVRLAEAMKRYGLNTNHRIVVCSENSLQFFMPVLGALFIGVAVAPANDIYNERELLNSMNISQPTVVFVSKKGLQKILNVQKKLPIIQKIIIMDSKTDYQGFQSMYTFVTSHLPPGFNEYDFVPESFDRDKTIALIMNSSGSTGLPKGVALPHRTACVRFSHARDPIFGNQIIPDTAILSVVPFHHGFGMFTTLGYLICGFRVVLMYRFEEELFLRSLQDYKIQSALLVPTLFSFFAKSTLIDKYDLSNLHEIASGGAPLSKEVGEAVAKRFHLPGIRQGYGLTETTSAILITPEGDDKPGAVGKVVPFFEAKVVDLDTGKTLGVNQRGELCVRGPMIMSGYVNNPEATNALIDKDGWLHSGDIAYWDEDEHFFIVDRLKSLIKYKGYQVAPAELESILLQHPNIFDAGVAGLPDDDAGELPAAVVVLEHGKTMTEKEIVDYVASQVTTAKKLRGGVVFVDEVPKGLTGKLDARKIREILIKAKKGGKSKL

Turning to `O=c1cc(-c2ccccc2)oc2c(O)c(O)ccc12`, the Potency is 4.18 µM (active) in test [1]; 9.35 µM (active) in test [2]; 13.1 µM (active) in [3]; 34.4 µM (active) in test [9]; 0.0067 µM (active) in [11]. In addition, the call in test [4], in test [5], in test [6], in test [7], in test [8] and in [10] was inactive. The result in test [12] and in test [13] was inactive.

For the compound `O=C(O)c1cc(O)c(O)c(O)c1`, the outcome in test [14], in test [15], in [16], in [17], in [18] and in test [4] was inactive. Also, the result in [5], in [19], in test [20], in test [6], in [7] and in test [8] was inactive. Also, the call in test [10], in [12] and in [13] was inactive. The Potency result in test [1], in [2] and in test [9] was “inactive” in each case. In addition, the Potency in test [11] was 0.0053 µM (active).
